In PubChem BioAssay (NCI) one finds growth data, which are given here for 16 compounds.

Test in all cases: NCI-60 one-dose screen, 48 h (100 = growth as untreated, 0 = no growth, -100 = all killed)
One assay has as its system NCI-H23 lung. To be noted: 10 µM unless noted.
A further assay has as its system NCI-H226 lung. To be noted: 10 µM unless noted.
In a further assay the test system is NCI-H322M lung. To be noted: 10 µM unless noted.
A further assay deals with HOP-62 NSCLC. To be noted: 10 µM unless noted.
The test system of another assay is NCI-H460 lung. To be noted: 10 µM unless noted.
The subject of a further assay is HOP-92 NSCLC. To be noted: 10 µM unless noted.
A further assay relates to 786-0 renal. To be noted: 10 µM unless noted.
Another assay deals with COLO 205 colon. To be noted: 10 µM unless noted.
Another assay relates to A549/ATCC NSCLC. To be noted: 10 µM unless noted.
A further assay relates to NCI-H522 lung. To be noted: 10 µM.

About 83,000 compounds went through this panel and 20% of them were active in at least one assay; those are over-represented in the sample as a whole.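 Assay: single dose, 48 h. Readout: percent growth (0 = no net growth; negative = cell death). Active: <10.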 A number with no mark means an inactive call. Activity calls are given as the source filed them.

Take `C/C=C(/C(=C/C)c1ccc(O)cc1)c1ccc(O)cc1`: the growth in the assay on NCI-H23 lung is 48%; in the assay on NCI-H226 lung, 69.9%; in the assay with NCI-H322M lung it was 27.4%; in the assay with HOP-62 NSCLC it was 36%; with NCI-H460 lung, 20.2%; with HOP-92 NSCLC, 58.5%. Besides, the results for the growth in the assay on 786-0 renal and in the assay with COLO 205 colon were 39.3% and 73.9%, respectively.
Regarding `COc1cc(C2CC(c3ccc(C)cc3)=NN2C=O)ccc1OCCN(C)C` (stereo not drawn), the growth is 106% in the assay with NCI-H23 lung; 86.4% in the assay on NCI-H226 lung; 94.3% in the assay with NCI-H322M lung; 87.9% with HOP-62 NSCLC; 99% in the assay on NCI-H460 lung; 84.6% in the assay on A549/ATCC NSCLC. Moreover, the growth was 101% with 786-0 renal and 95.8% in the assay with COLO 205 colon.
For the compound `COCCCNS(=O)(=O)c1ncnc2nc[nH]c12`, the growth was 96.4% in the assay on NCI-H23 lung; 134% with NCI-H226 lung; 119% in the assay on NCI-H322M lung; 93.4% with HOP-62 NSCLC; 105% with NCI-H460 lung; 120% in the assay on HOP-92 NSCLC. For the same compound, the values for the growth in the assay with 786-0 renal and in the assay on COLO 205 colon were 98.9% and 112%, respectively.
With `O=C(NCCCl)NCCN1c2nc3ccccc3cc2Sc2cc3ccccc3nc21`, the growth in the assay on NCI-H23 lung was 39.1%; in the assay on NCI-H226 lung, 63.5%; with NCI-H322M lung, 107%; in the assay on HOP-62 NSCLC, 51.7%; in the assay on NCI-H460 lung, 26%; with HOP-92 NSCLC, -5.57% (active). Moreover, the values for the growth in the assay on 786-0 renal and in the assay with COLO 205 colon were 57.9% and 73.8%, respectively.
Take `COC(=O)c1c(NC(=O)CSc2nnnn2-c2ccc(OC)cc2)sc(C)c1C`: the growth in the assay on NCI-H23 lung is 76.7%; in the assay with NCI-H226 lung it was 79.4%; in the assay with NCI-H322M lung, 100%; in the assay with HOP-62 NSCLC, 99.3%; in the assay on NCI-H460 lung it was 106%; in the assay with HOP-92 NSCLC it was 75.1%. Moreover, the growth in the assay on 786-0 renal is 107%; in the assay on COLO 205 colon it was 105%.
As for `Cn1c(=O)c2[nH]c(=S)n(Cc3ccccc3)c2n(C)c1=O`, the growth with NCI-H23 lung was 93.1%; in the assay with NCI-H226 lung, 104%; in the assay with NCI-H322M lung it was 118%; in the assay with HOP-62 NSCLC, 70%; in the assay with HOP-92 NSCLC it was 91.8%; with A549/ATCC NSCLC it was 95.2%. The growth was 102% with 786-0 renal and 109% in the assay on COLO 205 colon.
Turning to `N#Cc1c(NC(=O)c2ccco2)[n+]([O-])c2cc(Cl)c(Cl)cc2[n+]1[O-]`, the growth with NCI-H23 lung is 86.3%; in the assay with NCI-H226 lung it was 106%; in the assay with NCI-H322M lung, 121%; with HOP-62 NSCLC it was 137%; in the assay with HOP-92 NSCLC, 212%; in the assay with A549/ATCC NSCLC, 96.6%. The growth in the assay on 786-0 renal is 107%; with COLO 205 colon, 114%.
With `COc1ccc2c(c1)sc1nc(-c3ccc(Br)cc3)cn12`, the growth with NCI-H23 lung is 100%; with NCI-H226 lung, 101%; with NCI-H322M lung, 99.8%; in the assay with HOP-62 NSCLC it was 108%; in the assay with NCI-H460 lung, 117%; in the assay on A549/ATCC NSCLC, 95%. The growth is 98% with 786-0 renal and 129% with COLO 205 colon.
On to `COc1cc(/C=C2\SC(N3CCCCC3)=NC2=O)ccc1OCCCCCCOc1ccc(/C=C2\SC(N3CCCCC3)=NC2=O)cc1OC`, for which the growth in the assay on NCI-H23 lung is 5.35% (active); with NCI-H226 lung it was -20.1% (active); in the assay on NCI-H322M lung it was 48.3%; with HOP-62 NSCLC, 6.62% (active); with HOP-92 NSCLC, 32.2%; in the assay on NCI-H522 lung, -11.5% (active). The figures for the growth in the assay with 786-0 renal and in the assay with COLO 205 colon were 50.5% and 0.374% (active), respectively.
`C[C@]12CCC(=O)C=C1CCC1C2[C@@H](O)C[C@@]2(C)C1CC[C@]2(O)C(=O)COC(=O)CCC(=O)O` (stereo partly drawn): the growth in the assay on NCI-H23 lung is 106%; with NCI-H226 lung, 77.4%; in the assay on NCI-H322M lung it was 95.4%; in the assay on HOP-62 NSCLC, 112%; in the assay on HOP-92 NSCLC, 60.6%; in the assay with NCI-H522 lung, 107%. Also, the growth in the assay on 786-0 renal is 116%; with COLO 205 colon it was 110%.
Turning to `O=C1Nc2ccc(Cl)cc2[C@@](C#CC2CC2)(C(F)(F)F)O1`, the growth in the assay on NCI-H23 lung was 87.8%; with NCI-H226 lung, 81.4%; in the assay on NCI-H322M lung it was 80.9%; in the assay on HOP-62 NSCLC, 104%; in the assay with HOP-92 NSCLC, 93.2%; in the assay on A549/ATCC NSCLC, 70.7%. The values for the growth in the assay with 786-0 renal and in the assay on COLO 205 colon were 96.6% and 127%, respectively.
For the compound `COc1ccc(N2CCN(CC(=O)N3CCN(c4nnc(-c5ccccc5)c(-c5ccccc5)n4)CC3)CC2)cc1`, the growth with NCI-H23 lung is 46.8%; in the assay with NCI-H226 lung it was 46.2%; in the assay with NCI-H322M lung, 78.2%; in the assay on HOP-62 NSCLC, 64.7%; with HOP-92 NSCLC it was 39%; with A549/ATCC NSCLC, 14.8%. For the same compound, the growth in the assay with 786-0 renal is 27%; in the assay with COLO 205 colon, 47.9%.
Regarding `CC(=O)OC1Oc2cc(C)c(C)cc2-c2oc(=O)c(-c3ccccc3)cc21` (stereo not drawn), the growth in the assay on NCI-H23 lung is 46.3%; with NCI-H226 lung, -6.38% (active); with NCI-H322M lung it was 33.5%; in the assay with HOP-62 NSCLC, 48%; in the assay on HOP-92 NSCLC it was -41.5% (active); in the assay on A549/ATCC NSCLC, 24.8%. For the same compound, the growth in the assay with 786-0 renal is 33.5%; with COLO 205 colon, 0.826% (active).
As to `COC(=O)[C@H](Cc1cn(C)cn1)NC(=O)[C@@H](NC(=O)Nc1cc(C(F)(F)F)cc(C(F)(F)F)c1)C(C)C`, the growth is -77.2% [100 µM] (active) in the assay on NCI-H23 lung; -52.3% [100 µM] (active) with NCI-H226 lung; -90.4% [100 µM] (active) in the assay on NCI-H322M lung; -98.6% [100 µM] (active) in the assay on HOP-62 NSCLC; -45.9% [100 µM] (active) in the assay on NCI-H460 lung; -73% [100 µM] (active) in the assay with A549/ATCC NSCLC. Also, the growth in the assay on 786-0 renal was -90.6% [100 µM] (active); with COLO 205 colon, -94.4% [100 µM] (active).
Turning to `COc1cnc2c(c1)C(=O)c1c-2n(CCCN2CCNCC2)c(=O)c2cc(F)ccc12`, the growth is -3.16% (active) in the assay on NCI-H23 lung; -57.6% (active) in the assay with NCI-H226 lung; 13.7% in the assay on NCI-H322M lung; -8.55% (active) in the assay with HOP-62 NSCLC; -58.4% (active) in the assay on NCI-H460 lung; -70.4% (active) in the assay on A549/ATCC NSCLC. Besides, the growth in the assay with 786-0 renal is -94.3% (active); in the assay on COLO 205 colon, -10.5% (active).
Turning to `O=C(/C=C/c1cccc(Nc2ccnc3cc(Cl)ccc23)c1)c1ccc(Cl)cc1`, the growth with NCI-H23 lung was 45.9%; in the assay on NCI-H226 lung it was 49.5%; in the assay with NCI-H322M lung, 67.3%; in the assay on HOP-62 NSCLC it was 50.2%; in the assay on NCI-H460 lung, 66.7%; with A549/ATCC NSCLC, 79.4%. For the same compound, the growth in the assay on 786-0 renal is 58%; with COLO 205 colon, 80.1%.
